Assay outcomes as filed in PubChem.
Rows were chosen to be rich in hits. Some 14% of all compounds tested hit in one or more screens of this group.
4MU fluor – compound fluoresces in the 4-MU spectral region. max dye-equivalent concentration, M. AID 589. hit rate 11% among 59,000. compound autofluorescence, 340/450 nm, 4-MU equivalents; stronger effect = higher value; in the data active = max dye-equivalent concentration above about 10 nM; inconclusive = mostly about 1.1 nM to 9.6 nM
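Compounds in 100 mM Tris, pH 8.0, sat 15 min at room temperature before fluorescence was read at 340 nm excitation/450 nm emission; a per-plate six-point 4-MU standard curve converted signals to dye-equivalent concentration at each compound concentration.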
CRE Fsk mod – alters forskolin-stimulated CRE reporter signaling in CHO cells; CHO CRE-bla reporter (cAMP response element driving beta-lactamase), forskolin EC10, beta-lactamase ratio; Potency, µM (highest dose often 38.2 µM), without a hit: at the top dose activity change, negative = inhibition, usual class: activators; hit rate 2.5% among 71,000; AID 662; active = well fitted activation curve with a large enough effect in the signal ratio, with a control signal flat, not every such curve was filed as active; inconclusive = small, poorly fitted or top-dose-only effect, or effect the other way, or a change in a side signal; the % refers to the signal ratio; also: potency is read from the fitted curve at half-maximal effect; % of control where 0% means no effect
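qHTS titration format; CRE-bla CHO reporter; stimulus EC10 NKH 477, a water-soluble forskolin. Read: CCF4 460/530 nm ratio. Potency expressed as AC50 for activators or inhibitors.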
A350 fluor – A350 region autofluorescence; Compound autofluorescence, 340/450 nm, Alexa 350 dye-equivalents; stronger effect = higher value; max dye-equivalent concentration, M; hit rate 11% among 59,000; in the data active = max dye-equivalent concentration above about 10 nM; inconclusive = mostly about 1.1 nM to 9.6 nM
HADH2 inh – blocks human hydroxyacyl-CoA dehydrogenase type II. Q99714. recombinant HADH2, NADH fluorescence, beta-hydroxybutyryl-CoA. Potency, µM (titrated, usually from 57.1 µM), without a hit: at the top dose activity change, negative = inhibition, most hits filed as inhibitors. hit rate 3.4% among 73,000; also: potency is read from the fitted curve at half-maximal effect; % is scaled to controls: 0 for no effect and ±100 for the full control effect; nearly all actives have a fitted effect of over 60% in size
Target sequence (Q99714 whole entry, looked up, one chain of several): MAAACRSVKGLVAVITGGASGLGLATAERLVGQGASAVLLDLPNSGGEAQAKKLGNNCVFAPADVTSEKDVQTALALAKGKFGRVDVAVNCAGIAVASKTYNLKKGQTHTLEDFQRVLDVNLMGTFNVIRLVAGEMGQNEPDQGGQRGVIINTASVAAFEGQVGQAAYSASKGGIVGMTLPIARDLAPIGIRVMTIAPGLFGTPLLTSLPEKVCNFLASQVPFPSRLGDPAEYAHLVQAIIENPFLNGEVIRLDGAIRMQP
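Activity measured as NADH fluorescence gain (360/450 nm), taken as the change between first and last reads of a 4-min kinetic run. Conditions: pH 9.0 Tris buffer, 20 nM E. coli-expressed His-tagged enzyme, 1 mM NAD+, 90 uM beta-hydroxybutyryl-CoA; 15-min compound preincubation.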
HSD17B inhib – HSD17B dehydrogenase inhibition. AID 893. hit rate 7.6% among 75,000. Q99714. recombinant HSD17B10, NADH fluorescence kinetic. Potency, µM (titrated, usually from 57.1 µM), inactives show at the top dose activity change, negative = inhibition, hits mostly inhibitors;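 also: the protocol describes HADH2 (HSD17B10) and not the HSD17B4 of the title; potency is read from the fitted curve at half-maximal effect; % is scaled to controls: 0 for no effect and ±100 for the full control effect; nearly all actives have a fitted effect of over 70% in size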
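Activity followed as NADH fluorescence increase (ex 360, em 450 nm) every 30 seconds for 4 min, using final 90 uM beta-hydroxybutyryl CoA and 1 mM NAD+. Recombinant His-tagged enzyme, 20 nM, pH 9.0 Tris buffer, 15 min compound preincubation.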
AID923 – qHTS Assay for Allosteric/Competitive Inhibitors of Caspase-1: Spectroscopic Profiling in AFC Spectral Region | Potency, µM (series often up to 57.5 µM), inactives show top-dose fluorescence increase, hits mostly activators | AID 923, 2007 | hit rate 1.1% among 75,000 | compound fluorescence, AFC spectral region (405/520 nm); also: potency is read from the fitted curve at half-maximal effect; 0% is about no effect
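Compound autofluorescence profiled at 405 nm ex/520 nm em during kinetic caspase 1 run (50 nM enzyme, 5 uM Ac-WEHD-AFC, HEPES pH 7.5, 10 mM DTT). Titration up to 57 uM; baseline from regression intercept, normalized to AFC standard curve.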
The depositor's hits bear a star; [ ] = dose if it differs, or a comment. Unless noted, calls follow the shape of the dose curve; as a rule, active = well fitted curve in the direction sought with a large enough effect; inconclusive = small, poorly fitted or top-dose-only effect, or another doubt; inactive = no such curve, though single readings can be large; an effect the other way counts as inactive or inconclusive.

Results for Cc1cccc(Nc2ncnc3nc[nH]c23)c1 ?
CRE Fsk mod: inconclusive; HADH2 inh: inconclusive; HSD17B inhib: 32µM*; AID923: 1%

Results for C=CC(=O)CC ?
CRE Fsk mod: -7%; HADH2 inh: -2%; HSD17B inhib: 1%; AID923: 2%

What do the screens show for `Cc1cc(Nc2cccc(C)c2C)n2nc(C)nc2n1`?
CRE Fsk mod: inconclusive; HADH2 inh: -1%; HSD17B inhib: 2%; AID923: -1%

How did c1nnc2c3c4c(sc3ncn12)CCCC4 do in these assays?
4MU fluor: inactive; CRE Fsk mod: -15%; A350 fluor: inactive; HADH2 inh: 0%; HSD17B inhib: 10%; AID923: -1%

Results for COC(=O)[C@@H](N)Cc1ccc(O)c(O)c1 ?
4MU fluor: inactive; CRE Fsk mod: 2%; A350 fluor: inactive; HADH2 inh: 0.063µM*; HSD17B inhib: 70%; AID923: -2%

How did CC/C=C\C/C=C\C/C=C\CCCCCCCC(=O)O do in these assays?
CRE Fsk mod: -4%; HADH2 inh: -18%; HSD17B inhib: 13µM*; AID923: 0%

How did COc1cc(C(c2sc3nc(C)nn3c2O)N2CC(C)OC(C)C2)cc(OC)c1OC (configuration not stated) do in these assays?
CRE Fsk mod: 13µM*; HADH2 inh: -6%; HSD17B inhib: 1%; AID923: -1%

What do the screens show for `CCn1c(SCc2nc3ccccc3c(=O)[nH]2)nc2ccccc2c1=O`?
4MU fluor: inactive; CRE Fsk mod: 2.5µM*; A350 fluor: inconclusive; HADH2 inh: 0%; HSD17B inhib: inconclusive; AID923: -1%

How did Cc1cc(/C=N/n2cnnc2)c(C)n1-c1ccc(C(=O)O)cc1 do in these assays?
CRE Fsk mod: 0%; HADH2 inh: 1%; HSD17B inhib: -2%; AID923: -2%

How did COc1ccc2nc3oc(C(=O)NCc4cccs4)cc3cc2c1 do in these assays?
4MU fluor: 2.8e-07M*; CRE Fsk mod: inconclusive; A350 fluor: 2.6e-07M*; HADH2 inh: -18%; HSD17B inhib: 13µM*; AID923: 4%

Results for C/C(=N\O)C(=O)NCCN1CCCCC1 ?
4MU fluor: 1.2e-08M*; CRE Fsk mod: 3%; A350 fluor: 1.2e-08M*; HADH2 inh: -8%; HSD17B inhib: 9%; AID923: 0%

Results for N#Cc1ccccc1-c1cncnc1NCc1cccnc1 ?
4MU fluor: inactive; CRE Fsk mod: inconclusive; A350 fluor: inactive; HADH2 inh: -15%; HSD17B inhib: -1%; AID923: -1%

How did COc1cc(OC)cc(-c2cc3nc4c(c(N5CCN(c6ncccn6)CC5)n3n2)CCCC4)c1 do in these assays?
4MU fluor: 1.9e-07M*; CRE Fsk mod: 3.2µM*; A350 fluor: 1.7e-07M*; HADH2 inh: inconclusive; HSD17B inhib: 3.2µM*; AID923: 0%

What do the screens show for `O=c1c(-c2ccc3c(c2)OCCO3)coc2c(CN3CCOCC3)c(O)ccc12`?
4MU fluor: 8.9e-08M*; CRE Fsk mod: -9%; A350 fluor: 1.2e-07M*; HADH2 inh: 3%; HSD17B inhib: inconclusive; AID923: -1%

What do the screens show for `O=[N+]([O-])c1ccccc1S(=O)(=O)NCC1CCC(CNCC2CCc3ccccc3C2)CC1` (configuration not stated)?
HADH2 inh: -1%; HSD17B inhib: -11%; AID923: -2%

How did COCCNc1ccnc(-c2ccccc2CN(C)C)n1 do in these assays?
4MU fluor: inactive; CRE Fsk mod: 0%; A350 fluor: inactive; HADH2 inh: 10%; HSD17B inhib: 7%; AID923: 1%

Results for Nc1cccc(-n2nncc2-c2ccc(Cl)cc2)c1 ?
4MU fluor: 1.4e-08M*; CRE Fsk mod: inconclusive; A350 fluor: 1.5e-08M*; HADH2 inh: -1%; HSD17B inhib: -8%; AID923: 1%

How did CC(=O)N1c2ccccc2C(=O)C1N1CCCCC1 (configuration not stated) do in these assays?
4MU fluor: 9.2e-08M*; CRE Fsk mod: -5%; A350 fluor: 8.6e-08M*; HADH2 inh: 2%; HSD17B inhib: 25µM*; AID923: 5%

How did O=c1[nH]c2cc3c(cc2cc1CN(CC1CCCO1)S(=O)(=O)c1ccc(Cl)cc1)OCCO3 (configuration not stated) do in these assays?
4MU fluor: 1.1e-07M*; CRE Fsk mod: -1%; A350 fluor: 1e-07M*; HADH2 inh: 1%; HSD17B inhib: 13µM*; AID923: 10%

Results for CCOC(=O)N1CCN(C(=O)CCc2c(C)nc3nc(C)nn3c2C)CC1 ?
4MU fluor: inactive; CRE Fsk mod: inconclusive; A350 fluor: inactive; HADH2 inh: 7%; HSD17B inhib: 8%; AID923: 0%

Results for O=c1c(-c2ccco2)[n+]([O-])c2ccccc2n1OCc1ccccn1 ?
4MU fluor: inconclusive; CRE Fsk mod: 3%; A350 fluor: inconclusive; HADH2 inh: -22%; HSD17B inhib: 6%; AID923: 5%

What do the screens show for `C=C(C)C(O)/C=C/c1ccc(OC)cc1` (configuration not stated)?
HADH2 inh: -1%[11.4 µM]; HSD17B inhib: -7%[11.4 µM]; AID923: -4%[11.5 µM]

What do the screens show for `COc1ccc(Oc2ncc3ncc(=O)n(Cc4cccs4)c3n2)cc1`?
4MU fluor: inactive; CRE Fsk mod: -7%; A350 fluor: inactive; HADH2 inh: 4%; HSD17B inhib: -5%; AID923: 1%

Results for COc1ccccc1N1CC(O)=C(c2nc3ccccc3c(=O)[nH]2)C1=N ?
4MU fluor: inconclusive; CRE Fsk mod: 18%; A350 fluor: 1.1e-08M*; HADH2 inh: 235%; HSD17B inhib: 32µM*; AID923: 1%

What do the screens show for `CCOc1ccc2nc(NC3=NCN(Cc4ccco4)CN3)nc(C)c2c1`?
4MU fluor: 2.5e-08M*; CRE Fsk mod: -12%; A350 fluor: 3.2e-08M*; HADH2 inh: 8%; HSD17B inhib: -27%; AID923: 0%

Results for CC(C)[C@@H](CC(=O)N[C@@H]1CCNC[C@H]1C(=O)N[C@H](CC(=O)N[C@@H](CCC(=O)O)CC(=O)O)Cc1c[nH]c2ccccc12)NC(=O)C[C@H](Cc1ccccc1)NC(=O)[C@@H]1CCCC[C@H]1N ?
CRE Fsk mod: -14%; HADH2 inh: 2%

How did C=CCn1cc(C(=O)NCCCOC)c(=O)c2cc(S(=O)(=O)N3CCC(C)CC3)ccc21 do in these assays?
CRE Fsk mod: -8%; HADH2 inh: -1%; HSD17B inhib: inconclusive; AID923: -3%

Results for COCc1[nH]nc2c1C1(C(=O)Nc3ccc(F)cc31)C(C#N)=C(N)O2 (configuration not stated) ?
4MU fluor: inactive; CRE Fsk mod: -5%; A350 fluor: inconclusive; HADH2 inh: 2%; HSD17B inhib: -4%; AID923: 3%

What do the screens show for `CCCCC(CC)COCCCN` (configuration not stated)?
CRE Fsk mod: 4%; HADH2 inh: 0%; HSD17B inhib: 1%; AID923: 1%
